Screening results from PubChem BioAssay.
Sampled rows, rich in hits. Any-hit rate of the full collection: about 9%.
LMNA splice mod = modulators of lamin A splicing; HeLa LMNA splicing GFP/RFP minigene ratio, 48 h; Potency, µM (highest dose often 46.1 µM), for the others: at the highest dose ratio change, negative = inhibition, hits mostly inhibitors; 200,000 tested, 0.01% active; AID 1487; active = well fitted inhibition curve with a large enough effect in the signal ratio, with a control signal flat, not every such curve was filed as active; inconclusive = small, poorly fitted or top-dose-only effect, or effect the other way, or a change in a side signal; the % refers to the signal ratio; also: % is scaled to controls: 0 for no effect and ±100 for the full control effect
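Read-out is the ratio of GFP to DsRed2 object intensity, acquired by 488 nm laser-scanning cytometry on HeLa lamin A-EGFP minigene reporter cells. Compound incubation 48 hrs at 37 °C in Opti-MEM with 2% FBS; DMSO 0.5% final.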
HPGD inh = HPGD (human) dehydrogenase inhibition; P15428; purified HPGD, NADH fluorescence kinetic, PGE2 substrate; Potency, µM, for inactives: at the top dose activity change, negative = inhibition, usual class: inhibitors; 150,000 tested, 4.3% active; AID 894; active = well fitted inhibition curve with a large enough effect, not every such curve was filed as active; inconclusive = small, poorly fitted or top-dose-only effect, or another doubt; inactive = no such curve, though single readings can be large or run the other way; also: % is scaled to controls: 0 for no effect and ±100 for the full control effect
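NADH formation kinetics: reaction with 30 uM PGE2 and 1 mM NAD+ (final), 20 nM enzyme, Tris-HCl pH 8 with Tween 20, after 15 min compound preincubation at room temperature. Fluorescence change, last versus first of five reads.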
HttQ103 aggreg = reduces HttQ103-GFP aggregates in PC12 cells. PC12 HttQ103-GFP aggregates, Acumen cytometry, 40 h. Potency, µM (titrated, usually from 46.1 µM), inactives show at the top dose activity change, negative = inhibition, hits mostly inhibitors. 220,000 tested, 1.1% active. AID 1688; also: % is scaled to controls: 0 for no effect and ±100 for the full control effect; nearly all actives have a fitted effect of over 60% in size
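Aggregate formation scored by laser-scanning cytometer (488 excitation, 500–530 emission) in lysed PC12 cells expressing Q103-GFP after 100 nM tebufenozide induction; library tested in dose series, with ATPLite reagent added in the multiplex.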
HTT cytoprotect = cytoprotection in Huntington HTT-Q103 PC12 cell model. PC12 HTT-Q103 induced, cytoprotection, ATP luminescence, 40 h. Potency, µM (series often up to 56.4 µM), without a hit: cytoprotection (ATP increase), hits mostly activators. 230,000 tested, 0.14% active. AID 1471; also: % of control where 0% means no effect; nearly all actives have a fitted effect of over 45% in size
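PC12 cells with ecdysone-inducible HTT exon 1 Q103-GFP, induced with 100 nM tebufenozide and co-treated with library compounds in a dose series (1536-well, 1500 cells/well). Cytoprotection read as ATP content by ATPlite luminescence.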
ALDH1A1 block = ALDH1A1 (human) enzyme inhibition; Potency, µM (doses to about 75.3 µM), for inactives: at the highest dose activity, negative = inhibition, most hits filed as inhibitors; P00352; 220,000 tested, 7.3% active; Purified ALDH1A1, NADH fluorescence, propionaldehyde substrate; AID 1030; active = well fitted inhibition curve with a large enough effect, not every such curve was filed as active; inconclusive = small, poorly fitted or top-dose-only effect, or another doubt; inactive = no such curve, though single readings can be large or run the other way;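 also: plate controls were no enzyme wells and a reference inhibitor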
Target sequence (P00352 whole entry, looked up): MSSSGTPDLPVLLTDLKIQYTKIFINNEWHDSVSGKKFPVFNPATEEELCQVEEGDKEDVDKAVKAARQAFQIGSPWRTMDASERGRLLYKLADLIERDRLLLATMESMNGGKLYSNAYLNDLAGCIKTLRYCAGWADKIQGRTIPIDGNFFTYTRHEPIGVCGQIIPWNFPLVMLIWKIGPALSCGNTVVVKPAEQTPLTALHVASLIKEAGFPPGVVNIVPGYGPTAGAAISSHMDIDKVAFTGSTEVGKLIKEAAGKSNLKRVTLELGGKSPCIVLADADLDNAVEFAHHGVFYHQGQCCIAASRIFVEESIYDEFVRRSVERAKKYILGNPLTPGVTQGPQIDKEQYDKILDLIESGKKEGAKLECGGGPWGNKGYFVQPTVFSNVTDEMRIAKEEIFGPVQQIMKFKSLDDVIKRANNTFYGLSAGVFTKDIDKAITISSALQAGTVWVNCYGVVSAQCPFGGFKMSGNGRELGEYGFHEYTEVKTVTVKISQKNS
Luc counter = Kinase-Glo luciferase inhibition (counter-screen); Potency, µM (top dose mostly 38.3 µM), for inactives: at the top dose activity change, negative = inhibition, most hits filed as inhibitors; Kinase-Glo luciferase, ATP luminescence, 8 min; 200,000 tested, 0.28% active; Q27757; AID 1379; also: % is scaled to controls: 0 for no effect and ±100 for the full control effect; nearly all actives have a fitted effect of over 60% in size
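Light output from Kinase-Glo luciferase with luciferin and 10 uM ATP in 50 mM imidazole pH 7.2, KCl, MgCl2, Tween 20, BSA; compound pin-delivered, 8-min ambient incubation, then luminescence read.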
The depositor's hits bear a star; ? = inconclusive; . = no result shown; [ ] = dose if it differs, or a comment. Unless noted, calls follow the shape of the dose curve; as a rule, active = well fitted curve in the direction sought with a large enough effect; inconclusive = small, poorly fitted or top-dose-only effect, or another doubt; inactive = no such curve, though single readings can be large; an effect the other way counts as inactive or inconclusive. Potency is read from the fitted curve at half-maximal effect.

SMILES | LMNA splice mod | HPGD inh | HttQ103 aggreg | HTT cytoprotect | ALDH1A1 block | Luc counter
O=C(CCCc1nc2ccccc2s1)NC(c1ccccc1)c1ccccc1 | -9% | -4% | 4% | 12%[10 µM] | -1% | 5%
O=S(=O)(c1ccc(-c2ccon2)s1)N1CCOCC1 | . | . | 3%[9.22 µM] | 19%[10 µM] | . | .
Cc1[nH]nc2c1C1(C(=O)Nc3ccc([N+](=O)[O-])cc31)C(C#N)=C(N)O2 (configuration not stated) | 2% | -8% | 15% | 19% | 8% | -3%
Cc1ccc(-c2noc(CSc3nnc(Cc4ccccc4)n3-c3cccc(C)c3)n2)cc1 | ? | -13% | ? | 5% | -11% | -6%
O=C(CCN1C(=O)C2C3C=CC(C3)C2C1=O)N1CCN(c2ccccc2F)CC1 (configuration not stated) | -4% | 4% | -2% | 22% | ? | 0%
Cc1ccc(NC(=S)NCCSc2ccc(Cl)cc2)c(C)c1 | ? | -21% | 6% | 1.8µM* | ? | 3%
NNc1nnc(-c2ccccc2)c(-c2ccccc2)n1 | ? | -7% | 8%[9.22 µM] | -3% | 13µM* | 1%
CCN(CC)c1ccc(N=Cc2c(C)[nH]c3ccccc23)cc1 | ? | ? | 11µM* | . | 0.45µM* | -3%
C=CCSc1ncnc2c1oc1nc3c(cc12)COC(C)(C)C3 | . | . | -6%[9.22 µM] | 20%[10 µM] | ? | .
Oc1ccc2ccccc2c1/C=N/c1nccs1 | -5% | -25% | 20% | -3% | ? | 0%
CN(C)/N=C/c1c(O)ccc2ccccc12 | 12% | 32µM* | -26% | 6% | -2% | -4%
O=C(CSc1nnc(COc2cccc3cccnc23)o1)N1CCCC1 | 4%[46 µM] | . | ? | -3%[10 µM] | 4% | -1%
O=S(=O)(c1ccccc1)N1CCC[C@@]2(CCN(Cc3nccs3)C2)C1 | . | -2% | . | 9% | -12% | -1%
CCCN1C(=O)CC(c2ccco2)Sc2ccccc21 (configuration not stated) | -4% | -14% | -22% | 16%[10 µM] | ? | 3%
S=c1[nH]nc(COc2ccccc2)n1/N=C/C=C/c1ccco1 | . | . | 26%[9.22 µM] | -29%[10 µM] | . | .
O=C(c1ccco1)N1CCN(S(=O)(=O)c2ccc(Br)s2)CC1 | -11% | ? | -2% | 7% | 8.9µM* | -1%
CS(=O)(=O)c1ccc2nc(NC(=O)CN3C(=O)C4CC=CCC4C3=O)sc2c1 (configuration not stated) | -1%[46 µM] | . | -14% | -30% | 13µM* | 1%
CN(C)CCCN1CCC2(CCC(C(C)(C)C)CC2)CC1 | . | -14% | . | 14%[10 µM] | 8%[13.5 µM] | -1%[7.66 µM]
COC(=O)C(Cc1ccccc1)NC(=S)NC(=O)c1ccccc1 (configuration not stated) | ? | . | 11% | -15%[10 µM] | 8.9µM* | 5%
CCOCCCNC(=O)/C(C#N)=C/c1cc(OC)c(O)c([N+](=O)[O-])c1 | . | . | 18% | -41% | 13µM* | 1%
CC(C)(C)c1cc(NC(=O)COC(=O)c2ccc3c(=O)n4c(nc3c2)CCC4)n(-c2ccccc2)n1 | -9% | -23% | 5% | -9% | 4µM* | -2%
CCN1C(=O)CC(N2CCN(c3ccc(Cl)cc3)CC2)C1=O (configuration not stated) | ? | -7% | 16% | 2% | -3% | 12%
COC(=O)CN(n1cnnc1)S(=O)(=O)c1ccccc1Cl | -4% | -10% | 7% | -14% | -2% | -4%
Cc1cccc2cc(-c3ccccc3)c(-c3ccccc3)c[n+]12 | ? | -8% | 18µM* | . | ? | -5%
O=C(c1ccco1)[C@@H]1[C@@H]2C(=O)N(c3ccc(F)cc3)C(=O)[C@@H]2C2c3ccccc3C=CN21 (some centres not stated) | 2% | 32µM* | 17% | -3% | 13µM* | -12%
CCN1C(=O)/C(=C\c2ccncc2)SC1=Nc1ccc(C)c(C)c1 | 4% | -29% | ? | 1%[0.074 µM] | ? | -2%
C=CCN1C(=O)CN=C1Nc1cc(C)ccc1C | 10% | -5% | 21% | -8%[10 µM] | 3.5µM* | 5%
Cc1cc(C(F)(F)F)nc(SCC(=O)NC2CC3CCC2C3)n1 (configuration not stated) | 9% | 20µM* | -7% | -2%[10 µM] | -4% | -2%
CCOc1cc(N2CCOCC2)c(OCC)cc1NC(=O)C(C)C | . | . | -4%[9.22 µM] | 5%[10 µM] | . | .
